# Biological target: NUP188
# Assay: pooled miR-30 sensor sort-seq; sequence = guide strand
# Conditions: shRNA
row,Sequence,sensor-assay potency score (higher = more potent)
1,TAATGCTGCAGCATCTTTCGAC,-0.404
2,TTTTCTTGTCCAGCTCTCCAAG,-0.925
3,TAACTCTCTCTTCCACTGCCGG,-0.922
4,TATCGCATGAATCAGCTCCAAG,-1.05
5,TTACACAGGGTACAAGTCCTTG,-0.672
6,TATTGATAACTGTCTGTCCTGC,-0.496
7,TTGCTCTTTAAACATCTTGGTT,-0.993
8,TAGGTGTCTGTGCTGTGCCGTT,-0.606
9,TATTGGTCTGCCTACTACCAAA,-1.79
10,TAGAACAGCAATGAGGTTGTTT,0.0605
11,TACTACATAGTATATCTCCAAG,-1.14
12,TACTCTAACAAGGAGGTGCAGC,-0.568

# Biological target: NUP214
# Assay: as above
# Conditions: shRNA
row,Sequence,sensor-assay potency score (higher = more potent)
1,TAACTCTTCCAACTCCTTCTGA,-0.0589
2,TTATCAACTATTTTGTTGGGAT,0.33
3,TTTTGTTGGGATCATCTCCGGG,-0.302
4,TAGAACATCATTCACATCTTGG,-0.0154
5,TTTGTTGGACACAGCAAGCAGA,-0.715
6,TAAAGTTCACAAATATCTCTGG,0.255
7,TTGACTTTGACAGCAGAGGTTG,-0.446
8,TAATGATGCTGTCTCTCCGTGC,-0.651
9,TAATCTGATCACTTTGTCGAGC,-0.175
10,TTTAGTAGGAAAAATCTGCAAG,-0.492
11,TTTGTTGGGATCATCTCCGGGT,-0.0183
12,TTTATCAACTATTTTGTTGGGA,1.13

# Reference: the OligoGym collection
